Screening results from PubChem BioAssay.
aDG glyco up = alpha-DG glycosylation activation. Pro5-aDG cells, alpha-DG glycosylation AlphaScreen (IIH6); 0% Pro5, 100% B10-LARGE cell signal. activation, % at 10 µM. 360,000 tested, 0.22% active;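 active = activation of at least 8% versus controls, or a plate z-score of at least 8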;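 also: Pro5 are CHO cells carrying HIG-tagged alpha-DG that lacks glycosylation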
APOBEC3A inh = human APOBEC3A DNA deaminase inhibition; recombinant A3A, FAM/TAMRA ssDNA deamination fluorescence; 330,000 tested, 0.41% active; P31941; AID 493011; inhibition, % at 20 µM;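 active = at least 40% inhibition at 20 µM here, with at most 30% in a related deaminase screen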
Target sequence (P31941 whole entry, looked up): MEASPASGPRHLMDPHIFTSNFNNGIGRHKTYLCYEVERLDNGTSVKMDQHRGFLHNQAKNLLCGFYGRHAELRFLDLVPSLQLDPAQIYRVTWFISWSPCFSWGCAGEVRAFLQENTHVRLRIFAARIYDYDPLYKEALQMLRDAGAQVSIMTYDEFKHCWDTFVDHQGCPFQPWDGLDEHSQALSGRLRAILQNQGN
ALR inh = blocks human ALR sulfhydryl oxidase activity; P55789; purified ALR, DTT oxidation, H2O2 HRP-luminol luminescence; 290,000 tested, 3.8% active; inhibition, % (no concentration beside the values);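 active = mean replicate inhibition above about 79%, with every replicate also reaching it, limit read from the data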
Target sequence (P55789 whole entry, looked up): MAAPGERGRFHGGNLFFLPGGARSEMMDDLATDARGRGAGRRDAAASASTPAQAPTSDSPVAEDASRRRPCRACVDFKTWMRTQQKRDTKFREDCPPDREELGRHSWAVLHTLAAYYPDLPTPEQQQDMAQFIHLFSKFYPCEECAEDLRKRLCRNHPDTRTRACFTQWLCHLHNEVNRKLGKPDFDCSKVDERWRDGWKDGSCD
rCAG RNA binder = binds r(CAG) RNA repeats | r(CAG) RNA repeat, TO-PRO-1 dye displacement fluorescence | inhibition, % at 3 µM | 370,000 tested, 1.3% active;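 active = inhibition above the plate cutoff, the mean of all test compounds on that plate plus 3 SD, cut at about 35% in these data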;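 also: higher means more dye released from RNA so lower well fluorescence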
A3G deaminase = inhibitors of human APOBEC3G DNA deaminase. recombinant A3G, ssDNA deamination FAM/TAMRA fluorescence. 330,000 tested, 0.28% active. inhibition, % at 20 µM;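 active = inhibition of at least 40% at 20 µM, with no more than 30% in the related APOBEC3A deaminase screen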
PHOSPHO1 inh = PHOSPHO1 (human) inhibition; inhibition, % at 13.3 µM; 290,000 tested, 1.1% active; recombinant PHOSPHO1, absorbance phosphatase assay; Q8TCT1; in the data active = inhibition above about 60%
Target sequence (Q8TCT1 whole entry, looked up): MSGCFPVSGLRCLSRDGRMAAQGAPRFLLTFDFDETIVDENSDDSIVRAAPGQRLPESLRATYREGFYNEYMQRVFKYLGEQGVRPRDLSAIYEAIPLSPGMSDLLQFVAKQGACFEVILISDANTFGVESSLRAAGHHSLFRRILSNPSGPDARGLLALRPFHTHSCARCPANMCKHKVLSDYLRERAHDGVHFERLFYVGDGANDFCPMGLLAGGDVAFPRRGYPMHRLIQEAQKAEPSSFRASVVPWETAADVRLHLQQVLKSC
Of the large screens only hits and unclear results are named; the others gave an inactive call. Shown are actives, neighbours in structure and some others; about 5.4% of the full set was active somewhere.

CC(C)C(=O)N1CC[C@H]2[C@H](CCCN2Cc2cc(F)cc(F)c2)C1	none (no result: aDG glyco up, APOBEC3A inh, ALR inh, A3G deaminase, PHOSPHO1 inh)
O=C(CCc1ccccc1)N[C@H]1[C@H](O)CCC[C@@]12C(=O)N(Cc1ccccc1)c1ccc(-c3ccccc3)cc12	none (no result: aDG glyco up, APOBEC3A inh, ALR inh, A3G deaminase, PHOSPHO1 inh)
COc1ccc(NC2CCCN(C(=O)CSc3ccncc3)C2)cc1 (configuration not stated)	ALR inh 99 (no result: PHOSPHO1 inh)
C[C@H]1/C=C/CC(=O)N[C@@H](c2ccc3ccccc3c2)[C@@H](C)/C=C/CC(=O)N[C@H]1c1ccc2ccccc2c1	none (no result: aDG glyco up, APOBEC3A inh, ALR inh, A3G deaminase, PHOSPHO1 inh)
COc1cc(SC)ccc1C(=O)N1CCN(c2ccc(O)cc2)CC1	ALR inh 99
CC1=C(c2ccccc2)C(=O)C(C)(C)CC1=O	none (no result: aDG glyco up, APOBEC3A inh, ALR inh, A3G deaminase, PHOSPHO1 inh)
CCOC(=O)c1sc(NC(=O)c2cc(-c3ccc(C)cc3)nc3ccccc23)c(C#N)c1C	none
Cc1cccc(NS(=O)(=O)c2nnc(NC(=O)c3cccc(C)c3)s2)c1	none
COCCCNC(=O)C[C@H]1C[C@@]2(C(=O)OC)C(=C[C@H](COCc3ccccc3)O[C@@H]2C)N(CCC2=CCCCC2)C1=O	none (no result: aDG glyco up, APOBEC3A inh, ALR inh, A3G deaminase, PHOSPHO1 inh)
Cc1ccc(N2CCN(C(=S)c3ccc(N(C)C)cc3)CC2)cc1	PHOSPHO1 inh 66
COc1cc(/C=C2\SC(=S)N(NC(=O)c3cccnc3)C2=O)ccc1O	ALR inh 99
CN(C)c1ccc(/C=c2\sc3n(c2=O)CCCN=3)cc1	ALR inh 99
Cc1noc(C)c1C(=O)N1CCCC(Nc2ccc(C(C)C)cc2)C1 (configuration not stated)	ALR inh 98.1
O=C(Nc1cccc(C(=O)N2CCOCC2)c1)C1CC1	none (no result: APOBEC3A inh, ALR inh, A3G deaminase, PHOSPHO1 inh)
Cc1ccc(-c2csc(Nc3ccc(C(=O)O)cc3)[n+]2Cc2ccccc2)cc1	PHOSPHO1 inh 62
Cc1ccc(/C(N)=N/OC(=O)c2cccs2)cc1	ALR inh 86
Cc1cc(C)n(-c2nc(NCCO)c3c4c(sc3n2)CCCC4)n1	PHOSPHO1 inh 81
COC(=O)c1ccc(C(=S)N2CCOCC2)cc1	none
Cc1cc(O)ccc1-c1cc(C(=O)NCc2ccc(F)cc2)[nH]n1	none (no result: APOBEC3A inh, ALR inh, A3G deaminase, PHOSPHO1 inh)
Cc1ccc(F)cc1NC(=O)CSCc1nc2sc(C)c(C)c2c(=O)[nH]1	ALR inh 97.2 (no result: PHOSPHO1 inh)
CCOC(=O)C1CCN(C2=NC(=O)/C(=C/c3ccccc3OC)S2)CC1	none
Cn1nnnc1SCC(=O)N1N=C(c2ccc(Cl)cc2)CC1c1ccco1 (configuration not stated)	none (no result: PHOSPHO1 inh)
COc1cccc(/C=C2\SC(=S)N(NC(=O)c3ccncc3)C2=O)c1	ALR inh 96
O=c1sc(Nc2ccccc2)nc2ccccc12	none
CCOC(=O)CC[C@H]1CC[C@]2(CCCN(Cc3ccccc3)C2)O1	none (no result: aDG glyco up, APOBEC3A inh, ALR inh, A3G deaminase, PHOSPHO1 inh)
O=C(Nc1ccc(F)cc1)OCc1cn(Cc2cccc(Cl)c2)nn1	none (no result: aDG glyco up, APOBEC3A inh, ALR inh, A3G deaminase, PHOSPHO1 inh)
COc1cccc(N2CCN(C(=O)c3ccc(CS(=O)Cc4ccc(C)cc4)o3)CC2)c1 (configuration not stated)	ALR inh 79.5
CSc1ncccc1C(=O)N1CCCC(Nc2ccc(C)c(C)c2)C1 (configuration not stated)	ALR inh 98.8
CCOC(=O)c1c(N)sc(-c2ccccc2)c1C	ALR inh 98.7
Cc1nc2sc(C(=O)NCc3ccncc3)c(N)c2c(C)c1Cl	none (no result: aDG glyco up, APOBEC3A inh, ALR inh, A3G deaminase, PHOSPHO1 inh)
COc1cc(/C=N/N2C(C)CCCC2C)cc(Br)c1O (configuration not stated)	ALR inh 99.3
CCCCCn1nnnc1C1c2ccccc2OCC(=O)N1Cc1ccco1 (configuration not stated)	none (no result: aDG glyco up, APOBEC3A inh, ALR inh, A3G deaminase, PHOSPHO1 inh)
CCOC(=O)[C@]12CCCC=C1N(CCC1=CCCCC1)C(=O)[C@H](CC(=O)NCc1cccc(C(F)(F)F)c1)C2	none (no result: APOBEC3A inh, ALR inh, A3G deaminase, PHOSPHO1 inh)
CC1CN(S(=O)(=O)c2cccc(C(=O)Nc3ccccc3N3CCCC3)c2)CC(C)O1 (configuration not stated)	ALR inh 97 (no result: PHOSPHO1 inh)
c1ccc(Cn2ccc3ccc(-c4ccc5ccn(Cc6ccc7ccccc7c6)c5c4)cc32)cc1	none (no result: aDG glyco up, APOBEC3A inh, ALR inh, A3G deaminase, PHOSPHO1 inh)
COCCNC(=O)C[C@H]1CC[C@H]2[C@@H](COc3ccc(NS(=O)(=O)c4ccc(Cl)cc4)cc3C(=O)N2C)O1	none (no result: aDG glyco up, APOBEC3A inh, ALR inh, A3G deaminase, PHOSPHO1 inh)
CC(C)COc1ccc(CNC(=S)N/N=C/c2ccc([N+](=O)[O-])cc2)cc1	PHOSPHO1 inh 95 (no result: ALR inh)
Fc1ccc(CSc2nnc(-c3cnccn3)n2Cc2ccco2)cc1	ALR inh 87
COC(=O)c1ccc(C2c3[nH]c4ccccc4c3C[C@H]3C(=O)N(C4CC4)CC(=O)N23)cc1 (some centres not stated)	none (no result: PHOSPHO1 inh)
CCCN(CCC)CCCNS(=O)(=O)c1ccc2c(c1)oc(=O)n2C	PHOSPHO1 inh 62
O=C1CSC2=NCN(c3ccc4c(c3)OCO4)CN12	none
Cc1cn(-c2cc(NC(=O)c3ccc(C)c(Nc4nccc(-c5cccnc5)n4)c3)cc(C(F)(F)F)c2)cn1	none (no result: aDG glyco up, APOBEC3A inh, ALR inh, A3G deaminase, PHOSPHO1 inh)
O=C(NC(=S)N1CCN(c2ccc([N+](=O)[O-])cc2)CC1)c1ccco1	none
COC(=O)[C@]12C[C@H](CC(=O)N3CCC(c4ccccc4)CC3)C(=O)N(CCC3=CCCCC3)C1=C[C@H](COCc1ccccc1)O[C@@H]2C	none (no result: aDG glyco up, APOBEC3A inh, ALR inh, A3G deaminase, PHOSPHO1 inh)
COc1ccc(CC(=O)Nc2ccc(S(=O)(=O)Nc3onc(C)c3C)cc2)cc1OC	none (no result: ALR inh)
CNc1nnc(-c2cccc(N(C)C)c2)s1	ALR inh 99.0
CCOC(=O)c1c(SCC(=O)Nc2nc(C)cs2)nc(=O)[nH]c1C	ALR inh 98.7
O=C(NCCCN1CCOCC1)c1ccc2c(c1)N(Cc1ccccc1)C(=O)c1ccccc1S2	none
Cc1cc(N2CCOCC2)n2ncc(-c3ccc(Cl)cc3)c2n1	none
COc1ccc(/C=C2\SC(=O)N(CC(=O)NNC(=O)c3ccccc3O)C2=O)cc1	none
CC(C)(C)NC(=O)C(c1ccc(-c2ccccc2)cc1)n1c(=O)c(-c2ccco2)nc2ccccc21 (configuration not stated)	rCAG RNA binder 37 (no result: APOBEC3A inh, ALR inh, A3G deaminase, PHOSPHO1 inh)
CCCCCCn1c(N2CCCC2)nc2c1c(=O)n(C)c(=O)n2C	ALR inh 97
Cc1oc(-c2ccccc2Cl)nc1CS(=O)CC(=O)NCc1ccco1 (configuration not stated)	ALR inh 98.1
C[C@H]1COc2cccc(N3CCCC3)c2S(=O)(=O)N1C	none (no result: aDG glyco up, APOBEC3A inh, ALR inh, A3G deaminase, PHOSPHO1 inh)
COc1ccccc1CN1C(=O)c2ccccc2C1C(=O)NC1CCC(C)CC1 (configuration not stated)	ALR inh 82
COc1cc(/C=C/C(=O)NNc2c(F)c(F)cc(F)c2F)ccc1OC(F)F	none (no result: rCAG RNA binder)
COCCCNC(=O)c1c(NC(=O)c2cccs2)sc2c1CCCC2	ALR inh 86.3
Cc1ccc(SC(CC(=O)c2ccc(F)cc2)C(=O)O)cc1 (configuration not stated)	none (no result: ALR inh)
Cn1c(=O)cc(OCC(=O)N2CCN(c3ccc(F)cc3)CC2)c2ccccc21	none (no result: aDG glyco up, APOBEC3A inh, ALR inh, A3G deaminase, PHOSPHO1 inh)
CCCCOCCCNC(=O)C[C@H]1C[C@@]2(C(=O)OC)C(=C[C@H](C(C)C)O[C@@H]2C2CC2)N(CCc2ccc(OC)c(OC)c2)C1=O	none (no result: aDG glyco up, APOBEC3A inh, ALR inh, A3G deaminase, PHOSPHO1 inh)
Cn1c(=O)oc2cc(S(=O)(=O)Nc3ccc(O)cc3)ccc21	ALR inh 99
Nc1nc2c(s1)CCc1c-2cnn1-c1ccccc1	A3G deaminase 54, PHOSPHO1 inh 106 (no result: rCAG RNA binder)
COCCCNC(=O)C[C@H]1C[C@@]2(C(=O)OC)C(=C[C@H](C3CCCC3)O[C@@H]2C)N(CCC2=CCCCC2)C1=O	none (no result: aDG glyco up, APOBEC3A inh, ALR inh, A3G deaminase, PHOSPHO1 inh)
CCCCCCCC(=O)N1c2ccccc2NC(=O)C1CC(=O)Nc1ccc(C(=O)O)cc1 (configuration not stated)	none
COc1cccc(N2CCN(CC(=O)NCc3ccc(F)cc3)CC2)c1	none (no result: aDG glyco up, APOBEC3A inh, ALR inh, A3G deaminase, PHOSPHO1 inh)
